This is one part of a sample in which hits are shown more often than they occur.
MBNL1-CUG inh: blocks human MBNL1 binding to CUG repeat RNA. Q9NR56. TR-FRET MBNL1-His/biotin-(CUG)12 binding, 665/545 ratio. Potency, µM (highest dose often 57.5 µM), without a hit: at the top dose activity change, negative = inhibition, hits mostly inhibitors. 280,000 tested, 0.036% active. AID 2675; active = well fitted inhibition curve with a large enough effect in the signal ratio, with a control signal flat, not every such curve was filed as active; inconclusive = small, poorly fitted or top-dose-only effect, or effect the other way, or a change in a side signal; inactive = no such curve, though single readings can be large or run the other way; the % refers to the signal ratio; also: potency is read from the fitted curve at half-maximal effect; % is scaled to controls: 0 for no effect and ±100 for the full control effect
Target sequence (Q9NR56 whole entry, looked up): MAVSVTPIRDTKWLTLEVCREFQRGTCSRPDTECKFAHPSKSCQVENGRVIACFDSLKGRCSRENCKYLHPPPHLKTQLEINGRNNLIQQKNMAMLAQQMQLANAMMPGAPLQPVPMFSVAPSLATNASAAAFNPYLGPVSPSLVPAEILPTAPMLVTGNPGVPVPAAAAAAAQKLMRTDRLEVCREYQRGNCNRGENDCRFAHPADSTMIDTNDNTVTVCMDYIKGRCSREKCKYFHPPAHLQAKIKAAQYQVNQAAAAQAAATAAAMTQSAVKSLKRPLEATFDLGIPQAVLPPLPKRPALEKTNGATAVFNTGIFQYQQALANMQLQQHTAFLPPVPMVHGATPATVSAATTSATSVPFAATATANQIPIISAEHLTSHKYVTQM
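MBNL1-His + Biotin-(CUG)12, cpd titration 92 nM–58 uM; Tb anti-His Ab 0.055 ng/ul, SA-XL665 5 nM (final); 60 min RT; ratiometric 665/545 nm, Ex 340 nm; normalized to buffer and full-complex controls.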
ClpP mod: qHTS Assay for Activators of ClpP; Potency, µM (highest dose often 57.5 µM), for inactives: at the top dose activity change, negative = active; purified B. subtilis ClpP, FRET peptide cleavage, 20 min; 340,000 tested, 1.9% active; AID 651965, 2013; active = well fitted falling curve with a large enough effect; inconclusive = small, poorly fitted or top-dose-only effect; inactive = no such curve, though single readings can be large or run the other way; also: potency is read from the fitted curve at half-maximal effect; the source files actives as falling curves though it sought activators and does not explain the sign; nearly all actives have a fitted effect of over 65% in size
Target sequence (P80244 whole entry, looked up): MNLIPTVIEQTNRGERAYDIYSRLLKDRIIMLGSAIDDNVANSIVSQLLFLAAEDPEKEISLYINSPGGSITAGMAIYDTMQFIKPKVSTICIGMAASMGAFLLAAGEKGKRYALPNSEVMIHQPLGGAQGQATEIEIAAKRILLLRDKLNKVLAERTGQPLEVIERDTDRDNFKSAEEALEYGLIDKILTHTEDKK
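Purified B. subtilis ClpP, 10 microg/mL final in Tris/HCl pH8 with KCl, BSA, glycerol and Tween-20, cleaved an Abz/nitrotyrosine-quenched decapeptide. Fluorescence (ex 320, em 430) was read at 0 and 20 min at room temperature. Delta was normalized to 5.8 microM ADEP and DMSO/no-enzyme controls.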
Rango complex inh: prevents formation of the Rango-importin beta complex | Q14974 | Rango CFP/YFP FRET sensor + importin beta, 45 min | Potency, µM (top dose mostly 92.2 µM), without a hit: top-dose inhibition of complex formation | 340,000 tested, 0.031% active;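 also: potency is read from the fitted curve at half-maximal effect; 0% = DMSO wells and 100% = buffer wells lacking importin beta; nearly all actives have a fitted effect of over 15% in size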
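FRET biosensor (snurportin 1 IBB flanked by EYFP and cerulean), 50 nM, with compound 5 min, then 0.125 microM importin beta in PBS, 1 mM DTT, 0.02% Tween-20, 0.1% BSA. CFP/YFP ratio read after 45 min at room temperature; pre-read flags interference.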
CBFb RUNX1 block: CBF-beta/RUNX1 interaction disruption; 230,000 tested, under 10 active; Q01196+Q13951; Potency, µM (highest dose often 59.8 µM), inactives show at the top dose activity, negative = inhibition, usual class: inhibitors; AlphaScreen CBFb-His/RUNX1-biotin binding, biochemical; active = well fitted curve in the direction sought with a large enough effect; inconclusive = small, poorly fitted or top-dose-only effect, or effect the other way, or another doubt; inactive = no such curve, though single readings can be large or run the other way; also: % of control where 0% means no effect
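Proteins preincubated together for 20 min at RT before compound addition; 15 min later, nickel and streptavidin beads were added and left 90 min prior to AlphaScreen measurement.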
Rango release inh: inhibitors of RanGTP-induced Rango-importin beta complex dissociation; 340,000 tested, 0.071% active; AID 540253; O95149+P62826; Potency, µM (titrated, usually from 46.1 µM), without a hit: top-dose activity change, negative = inhibition; Biochemical FRET Rango-importin beta, RanGTP-induced dissociation; also: potency is read from the fitted curve at half-maximal effect; % of control where 0% means no effect; nearly all actives have a fitted effect of over 45% in size
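FRET read at 45 min, room temperature: inhibitors block the CFP/YFP signal rise when RanGTP (0.6 uM Ran, 2 mM GTP, 0.2 uM RCC1) frees Rango (0.1 uM) from importin beta (0.25 uM). Pre-read after 5 min compound exposure flags interference.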
Starred values were filed as active, the others as inactive; ? = inconclusive; . = no result shown; ! = not active in a repeat; [ ] = dose if it differs, or a comment. Unless noted, calls follow the shape of the full dose curve.

SMILES	MBNL1-CUG inh	ClpP mod	Rango complex inh	CBFb RUNX1 block	Rango release inh
CCOc1ccc(N=Cc2ccc3ccccc3c2)cc1	1%	-2%	0%	.	2%
Cn1c(C(=O)NCc2ccccc2)cc2oc3ccccc3c21	3%	25µM*	3%	-5%	4%
Cc1sc2ncnc(-n3cnc4ccccc43)c2c1C	5%	28µM*	3%	2%	1%
O=c1oc2ccccc2cc1-c1nc2ccccc2o1	?	31%	?	6%	-26%
O=C(Nc1ccc(-c2nc3ncccc3o2)cc1)c1ccco1	7%	28µM*	-6%	-7%	-8%
COc1cc(OC)c2c(C)cc(=O)oc2c1C(CCN1CCN(c2ccccc2)CC1)c1ccc2c(c1)OCO2 (stereo unspecified)	-3%	32µM*	-4%	?	-11%
O=C(Nc1cccnc1)c1sc(Nc2ccccc2F)nc1-c1ccccc1	4%	18µM*	0%	5%	-7%
O=S(=O)(c1ccc(NC2CCCc3ccccc32)nc1)N1CCOCC1 (stereo unspecified)	11%	32µM*	4%	-5%	0%
CCC(C)NC(=O)c1cnn(-c2cccc(F)c2)c1-n1cccc1 (stereo unspecified)	.	0%	.	.	.
CCOC(=O)C1=C(C)Nc2sc(C(=O)c3ccc(C)cc3)c(N)c2C1c1ccc(C(=O)OC)cc1 (stereo unspecified)	13%	8.9µM*	?	11%	?
c1cc2c(cc1Cc1cncc(Cc3ccc4c(c3)OCO4)c1)OCO2	.	0%	.	.	.
Cc1ccc2c(c1)-c1c(cnc3cc(-c4ccc(F)cc4)nn13)CO2	.	-1%	.	.	.
Cc1ccc(NC(=O)c2c(C)nn(-c3ccccc3)c2-n2cccc2)c(Cl)c1	.	-6%	.	.	.
Cc1nc2c(C(=O)N3CCOCC3)cnn2c(C)c1Cc1ccc(Cl)cc1	-5%	28µM*	1%	4%	-4%
COCCNC(=O)CC(NS(=O)(=O)c1ccc(NC(C)=O)cc1)C(C)C (stereo unspecified)	-4%	32µM*	-3%	3%	13%
Cc1cccc(N2CCN(C(=O)Cn3c(-c4cccs4)cc4ccccc43)CC2)c1C	.	16µM*	.	.	.
CC(=O)Oc1ccc2cc(-c3nc4c(s3)CCc3ccccc3-4)c(=O)oc2c1	.	1%	.	.	.
Cc1ccnc(NS(=O)(=O)c2ccc(C(C)(C)C)cc2)c1	-4%	.	.	-1%	.
CC(NC(=O)c1ccc2c(c1)N(Cc1cccc(F)c1)C(=O)c1ccccc1S2)c1ccccc1 (stereo unspecified)	.	0%	.	.	.
O=C(CCC1N=C2c3ccccc3N=C(SCc3ccccc3Cl)N2C1=O)NCCc1ccccc1 (stereo unspecified)	.	-8%	.	.	.
CCCCc1nc(N2CCOCC2)c(C#N)c2c1COC(C)(C)C2	0%	28µM*	2%	15%	5%
O=C(Cn1ncc2c3ccccc3n(Cc3ccccc3)c2c1=O)N1CCN(c2ncccn2)CC1	-2%	32µM*	5%	-16%	4%
Cn1c(=O)c2c(-c3ccc(Cl)cc3)n(Cc3ccccc3)cc2n(C)c1=O	.	4%	.	.	.
COCc1cc(C)nc(N2CCCCC2)c1C#N	-13%	22µM*	2%	-9%	-21%
COc1ccc(-c2ccc(-c3noc(-c4ccccc4C)n3)c(OC)n2)cc1	2%	?	?	-13%	6.5µM*[inhibitor]
SMILES	MBNL1-CUG inh	ClpP mod	Rango complex inh	CBFb RUNX1 block	Rango release inh
O=C(O)c1cc(-c2ccc(Cl)s2)nc2ccccc12	113%	.	?	5%	-10%
CC1=C(C(=O)N2CCOCC2)C(c2ccccc2F)C2=C(CC(C)(C)CC2=O)N1 (stereo unspecified)	-6%	14µM*	-4%	1%	-4%
CCCCc1cc(=O)oc2cc(C)c3c(C)coc3c12	.	28µM*	.	.	.
Cc1ccc(CNC(=O)CCCc2cn(C)c3ccccc23)cc1	1%	28µM*	-5%	.	-19%
O=C(C1CCC1)N1CCCc2cc(S(=O)(=O)Nc3ccc(F)cc3)ccc21	.	-1%	.	.	.
COc1cc2nc(NC3CCN(Cc4ccccc4)CC3)nc(N3CCCN(C)CC3)c2cc1OC	.	4%	.	.	.
CC(C)CNC(=O)[C@H]1N2C(=O)c3ccccc3C2SC1(C)C (stereo partly specified)	-2%	28µM*	5%	.	14%
O=C(c1nc2nc(-c3ccc(Cl)cc3)cc(C(F)(F)F)n2n1)N1CCOCC1	?	18µM*	0%	3%	-3%
COc1ccc(Cl)cc1NC(=O)CSc1ccc(-c2sc(C)nc2C)nn1	.	3%	.	.	.
COc1cccc(NC(=O)c2nnn(Cc3cccc(C(F)(F)F)c3)c2N)c1	.	4%	.	.	.
CCCCC/C=C\C/C=C\C/C=C\C/C=C\CCCCCC(=O)NC(C)C(=O)O (stereo unspecified)	.	.	.	0%	.
COc1cccc(-c2nnc3n2N=C(c2c(OC)cccc2OC)CS3)c1OC	.	.	.	6%	.
N#Cc1c(NCCN)nc(-c2ccco2)c2c1CCCC2	1%	8.9µM*	-8%	3%	-1%
O=C(NCCc1ccccc1)c1cc(-c2ccccc2)nc2n[nH]c(-c3ccccc3)c12	.	28µM*	.	.	.
COc1ccc(C2C(C#N)=C(SC)NC3=C2C(=O)CC(C)(C)C3)cc1 (stereo unspecified)	9%	-10%	-4%	5%	-8%
CCc1ccccc1S(=O)(=O)Cc1ccc(C(=O)NCCc2ccc(Cl)cc2)o1	.	-1%	.	.	.
COc1ccc(CCNc2ncnc3c2c(-c2ccccc2)cn3-c2ccc(Cl)cc2)cc1OC	.	22µM*	.	.	.
Cc1ccc2nc(-c3cccnc3)oc2c1	11%	1.4µM*!	1%	5%	4%
CCCCc1nc(NCC2CCCO2)c(C#N)c2c1COC(C)(C)C2 (stereo unspecified)	1%	7.9µM*	-3%	1%	-6%
COc1ccc(CCCc2nnc(SCC(=O)Nc3cc(F)ccc3C)o2)cc1	.	0%	.	.	.
O=c1c2ccccc2nc2n1CCCN2	2%	.	-6%	5%	-5%
CCCCOc1ccc(C(C)NC(=O)c2cccc(Nc3nc4ccccc4n4nnnc34)c2)cc1 (stereo unspecified)	.	-35%	.	.	.

Compound activity from PubChem.
